A number with no mark means an inactive call. Inconclusive results are not listed. Activity calls are given as the source filed them. The call rests on the fitted dose curve; in most records, active means well fitted curve in the direction sought with a large enough effect in the repeat runs; inconclusive means weak or mixed curves; inactive means no such curve, though single readings can be large; an effect the other way counts as inactive or inconclusive.

The nature of assay [1]: A CellTox Green Cytotoxicity Assay to monitor cytotoxicity in HEK293 cells - 40 hour (AID 1224871). Further: nearly all actives have a fitted effect of over 45% in size. Further: potency means the concentration at half of the fitted maximal effect. In a few lines: (§1)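 Nonlytic real-time cytotoxicity: HEK293 + CellTox Green reagent plated, 5 h preincubation, pintool compound addition (23 nL in DMSO), 37 C for 40 h, fluorescence measured at successive time points.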
Assay [2] can be described thus: qHTS RealTime-Glo MT Cell Viability Assay in HEK293 cells - 16 hour (AID 1224872). Further: nearly all actives have a fitted effect of over 50% in size. Further: potency means the concentration at half of the fitted maximal effect. The essentials: (§2)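 Cells + reagent dispensed (600 cells/well, HEK293) → 5 h at 37 C/5% CO2 → 23 nL compound in DMSO pinned → 40 h at 37 C → luminescence read at 0, 8, 16, 24, 32, 40 h.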
A general note: qHTS replaces the single test concentration by a dilution series.

The nature of assay [3]: qHTS RealTime-Glo MT Cell Viability Assay in HepG2 cells - 8 hour (AID 1224873). Further: nearly all actives have a fitted effect of over 55% in size. Further: potency means the concentration at half of the fitted maximal effect. The essentials:
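HepG2 cells (600/well) mixed with RealTime-Glo MT reagent, settled 5 h at 37 C/5% CO2 before compound addition. Nonlytic NanoLuc luminescence from viable-cell prosubstrate reduction read repeatedly during 40 h treatment at 37 C.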

Assay [4] can be described thus: qHTS RealTime-Glo MT Cell Viability Assay in HEK293 cells - 40 hour (AID 1224874). Further: nearly all actives have a fitted effect of over 50% in size. Further: potency means the concentration at half of the fitted maximal effect. Conditions: RealTime-Glo luminescence; max response: active compounds read low. The essentials: (§3)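 Cells were seeded together with NanoLuc luciferase and a prosubstrate that viable cells reduce to a luciferase substrate. After a 5 h incubation at 37 C/5% CO2, compounds were added and luminescence was measured repeatedly during 40 h of treatment.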

A short description of assay [5]: A CellTox Green Cytotoxicity Assay to monitor cytotoxicity in HEK293 cells - 24 hour (AID 1224875). Further: series mostly up to about 77 µM; nearly all actives have a fitted effect of over 45% in size. In a few lines: as §1
The nature of assay [6]: A CellTox Green Cytotoxicity Assay to monitor cytotoxicity in HepG2 cells - 16 hour (AID 1224876). Further: nearly all actives have a fitted effect of over 45% in size. Further: potency means the concentration at half of the fitted maximal effect. In a few lines: (§4)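 Read-out is fluorescence of a cyanine dye excluded from live cells that stains DNA of dead HepG2 cells, with signal proportional to cytotoxicity. Plates were read at 0, 8, 16, 24, 32 and 40 h after compound addition.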
Assay [7] in a line: qHTS RealTime-Glo MT Cell Viability Assay in HepG2 cells - 32 hour (AID 1224877). Further: nearly all actives have a fitted effect of over 55% in size. Further: potency means the concentration at half of the fitted maximal effect. In a few lines: (§5)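 Real-time, nonlytic viability: 600 HepG2 cells/well mixed with NanoLuc enzyme plus prosubstrate; 5 h settle, compound (DMSO) added by pintool; luminescence monitored over 40 h at 37 C.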
The nature of assay [8]: qHTS RealTime-Glo MT Cell Viability Assay in HEK293 cells - 0 hour (AID 1224880). Further: top concentration of the series differs between compounds; nearly all actives have a fitted effect of over 45% in size. In a few lines: as §3
Assay [9] in a line: A CellTox Green Cytotoxicity Assay to monitor cytotoxicity in HEK293 cells - 32 hour (AID 1224881). Further: nearly all actives have a fitted effect of over 40% in size. Further: potency means the concentration at half of the fitted maximal effect. The essentials:
as §1

The nature of assay [10]: A CellTox Green Cytotoxicity Assay to monitor cytotoxicity in HepG2 cells - 32 hour (AID 1224883). Further: nearly all actives have a fitted effect of over 50% in size. Further: potency means the concentration at half of the fitted maximal effect. In a few lines: as §4
Assay [11] is described as follows: A CellTox Green Cytotoxicity Assay to monitor cytotoxicity in HEK293 cells - 8 hour (AID 1224884). Further: nearly all actives have a fitted effect of over 35% in size. In a few lines:
as §1

Assay [12] in a line: qHTS RealTime-Glo MT Cell Viability Assay in HepG2 cells - 16 hour (AID 1224885). Further: nearly all actives have a fitted effect of over 50% in size. Further: potency means the concentration at half of the fitted maximal effect. In a few lines: as §5
Assay [13] in a line: qHTS RealTime-Glo MT Cell Viability Assay in HEK293 cells - 24 hour (AID 1224886). Further: nearly all actives have a fitted effect of over 50% in size. Further: potency means the concentration at half of the fitted maximal effect. The essentials:
as §2

Assay [14] is described as follows: qHTS RealTime-Glo MT Cell Viability Assay in HEK293 cells - 8 hour (AID 1224887). Further: nearly all actives have a fitted effect of over 50% in size. Further: potency means the concentration at half of the fitted maximal effect. In a few lines:
as §3

A short description of assay [15]: A CellTox Green Cytotoxicity Assay to monitor cytotoxicity in HEK293 cells - 16 hour (AID 1224888). Further: nearly all actives have a fitted effect of over 35% in size. The essentials:
as §1

Assay [16] can be described thus: qHTS RealTime-Glo MT Cell Viability Assay in HepG2 cells - 0 hour (AID 1224889). Further: nearly all actives have a fitted effect of over 50% in size. The essentials: as §5
Assay [17] can be described thus: A CellTox Green Cytotoxicity Assay to monitor cytotoxicity in HepG2 cells - 24 hour (AID 1224878). Further: nearly all actives have a fitted effect of over 45% in size. Further: potency means the concentration at half of the fitted maximal effect. In a few lines: as §4
Assay [18] can be described thus: A CellTox Green Cytotoxicity Assay to monitor cytotoxicity in HepG2 cells - 40 hour (AID 1224879). Further: nearly all actives have a fitted effect of over 40% in size. Further: potency means the concentration at half of the fitted maximal effect. In a few lines: as §4
The nature of assay [19]: A CellTox Green Cytotoxicity Assay to monitor cytotoxicity in HepG2 cells - 0 hour (AID 1224882). Further: nearly all actives have a fitted effect of over 35% in size. In a few lines: as §4
Assay [20] in a line: A CellTox Green Cytotoxicity Assay to monitor cytotoxicity in HepG2 cells - 8 hour (AID 1224890). Further: nearly all actives have a fitted effect of over 45% in size. The essentials: as §4
On the % scale 0 is the no-effect control and ±100 the full control effect.

On to `Nc1ccc(C(=O)O)c(O)c1`, for which the Potency entry in [1], in [2], in [3], in [5], in assay [6] and in assay [7] was “inactive” each time. Moreover, the Potency entry in assay [8], in [9], in assay [10], in assay [11], in [12] and in assay [13] was “inactive” throughout. Further, the Potency result in [14], in assay [15] and in assay [16] was “inactive” each time. For the same compound, the max response in assay [4] was -4.05%.
In the case of `COC(=O)c1ccccc1OC`, the Potency entry in assay [1], in assay [2], in assay [3], in [5], in [7] and in assay [17] was “inactive” each time. Moreover, the Potency entry in assay [18], in [8], in assay [9], in assay [19], in assay [10] and in [11] was “inactive” throughout. Besides, the Potency entry in assay [12], in assay [13], in [16] and in assay [20] was “inactive” in each case. Besides, the max response in assay [4] was 2.19%.
Consider `CCC(CC)(CC(=O)Nc1cccc(/C=C/c2nc(C3CCC3)cs2)c1)C(=O)O`, for which the Potency entry in [1], in assay [2], in assay [3], in assay [5], in assay [6] and in [7] was “inactive” throughout. Further, the Potency result in assay [17], in [18], in assay [9], in assay [19], in assay [10] and in assay [11] was “inactive” each time. Further, the Potency result in assay [12], in assay [13], in [14], in assay [15], in assay [16] and in assay [20] was “inactive” throughout. Further, the max response in assay [4] is -19.8%.
Consider `CC1=CCC(=C(C)C)CC1`, for which the Potency entry in [1], in assay [2], in [3], in assay [5], in assay [6] and in assay [7] was “inactive” in each case. Also, the Potency entry in assay [17], in assay [18], in assay [8], in assay [19], in assay [10] and in assay [11] was “inactive” in each case. The Potency result in assay [12], in assay [13], in [14], in assay [15], in assay [16] and in [20] was “inactive” throughout. Besides, the max response in assay [4] is -2.74%.
For the compound `O=C(O)c1cc(O)c2ccccc2c1O`, the Potency was 19.5 µM (active) in assay [1]; 38.9 µM (active) in assay [2]; 17.4 µM (active) in [3]; 38.9 µM (active) in [4]; 43.6 µM (active) in [6]; 21.9 µM (active) in [7]. The Potency in assay [17] was 43.6 µM (active); in assay [18], 24.5 µM (active); in assay [9], 21.9 µM (active); in [10], 24.5 µM (active); in [12] it was 19.5 µM (active); in assay [13] it was 43.6 µM (active). Also, the Potency in [14] is 17.4 µM (active). Moreover, the Potency result in [19], in [11], in assay [15] and in assay [20] was “inactive” each time.
In the case of `ClCCl`, the Potency result in assay [1], in [2], in assay [3], in [5], in assay [6] and in assay [7] was “inactive” in each case. Besides, the Potency result in assay [17], in [18], in [8], in [19], in [10] and in assay [11] was “inactive” in each case. Besides, the Potency result in assay [12], in [13], in assay [14], in assay [15], in [16] and in assay [20] was “inactive” each time. Further, in assay [4], the max response is 10.5%.
For the compound `CC(N=C(NC#N)Nc1ccncc1)C(C)(C)C` (configuration not stated), the Potency result in [1], in assay [2], in assay [3], in assay [5], in assay [6] and in [7] was “inactive” each time. The Potency entry in [17], in assay [18], in assay [8], in assay [19], in assay [10] and in assay [11] was “inactive” each time. Besides, the Potency result in [12], in assay [13], in assay [14], in [15], in [16] and in [20] was “inactive” throughout. Further, the max response in [4] is -0.652%.
With `O=C1C(c2[nH]c3ccc(S(=O)(=O)O)cc3c2O)=Nc2ccc(S(=O)(=O)O)cc21`, the Potency entry in [1], in assay [2], in [3], in assay [5], in assay [7] and in assay [17] was “inactive” throughout. Besides, the Potency result in assay [18], in assay [8], in assay [9], in assay [19], in assay [10] and in [12] was “inactive” in each case. Also, the Potency entry in assay [13], in assay [14], in assay [15], in assay [16] and in [20] was “inactive” throughout. For the same compound, the max response in [4] was 10.2%.
Regarding `Cc1cc(-n2nc3ccc(Cl)cc3n2)c(O)c(C(C)(C)C)c1`, the Potency entry in assay [1], in assay [2], in assay [3], in [5], in assay [6] and in assay [7] was “inactive” each time. Further, the Potency result in assay [17], in assay [18], in [8], in assay [19], in assay [10] and in assay [11] was “inactive” in each case. In addition, the Potency result in assay [12], in [13], in [14], in [15], in assay [16] and in [20] was “inactive” each time. Also, the max response in assay [4] was -5.47%.
With `CCCCCCCCCCOC(=O)c1ccccc1C(=O)OCCCCCCCC`, the Potency result in [1], in [2], in assay [3], in [5], in [7] and in [17] was “inactive” each time. Moreover, the Potency result in assay [18], in assay [8], in assay [9], in [19], in assay [10] and in [11] was “inactive” throughout. The Potency result in assay [12], in assay [13], in assay [14], in [15], in [16] and in assay [20] was “inactive” in each case. Also, the max response in assay [4] was 1.51%.
As for `CCCCOC(=O)CC`, the Potency result in assay [1], in assay [2], in [3], in assay [5], in assay [7] and in [8] was “inactive” throughout. Moreover, the Potency result in [9], in [19], in [11], in assay [12], in [13] and in [14] was “inactive” throughout. Besides, the Potency entry in assay [15], in assay [16] and in assay [20] was “inactive” each time. In addition, in assay [4], the max response was 2.07%.
Consider `COc1ccc(-c2coc3cc(O)ccc3c2=O)cc1`, for which the Potency entry in assay [1], in assay [2], in assay [3], in assay [5], in assay [6] and in assay [7] was “inactive” throughout. Moreover, the Potency entry in assay [17], in assay [18], in assay [8], in [9], in assay [19] and in [10] was “inactive” each time. Besides, the Potency result in assay [11], in assay [12], in assay [13], in assay [14], in assay [16] and in assay [20] was “inactive” in each case. The max response in [4] is -10.2%.

(Values after PubChem BioAssay (Tox21).)
